According to PubChem BioAssay AID456 (Sanford-Burnham Center for Chemical Genomics, 2006):
Hit rate of the full screen: of about 10,000 compounds, about 25 (0.2%) were called active.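 The calls were made as follows: active = top tenth filtered wells with inhibition above zero that passed visual or statistical confirmation; inactive = the rest, including hits rejected on review.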 The sample as a whole holds a higher share of actives than the screen did. Measured potencies and affinities stand elsewhere.

test: inhibitors of TNFa-induced VCAM-1 surface display, imaging, high-content imaging, pooled HUVEC, TNFa stimulus (AID 456); conditions: HUVEC TNFa-induced VCAM-1 surface expression, immunofluorescence imaging;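 compounds screened at 5 µM final in the well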;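 as to inhibition: VCAM-1 immunofluorescence minus red nonspecific channel after plate median normalization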

Row | Compound | inhibition
1 | COc1ccc2cc3cc(C(=O)NCC4CCCO4)oc3nc2c1 (centres undefined) | inactive
2 | COc1ccc(S(=O)(=O)Cc2ccc(C(=O)N3CCN(Cc4ccccc4)CC3)o2)cc1 | inactive
3 | Cc1nc2sccn2c(=O)c1CCN1CCC(=C(c2ccc(F)cc2)c2ccc(F)cc2)CC1 | 87.2% (inactive)
4 | CCn1c(-c2cc(Br)ccc2O)n[nH]c1=S | inactive
5 | O=S(=O)(Nc1ccccn1)c1ccc(Oc2ccccc2)cc1 | inactive
6 | Cc1cnc(C(=O)Nc2ccc(N3CCOCC3)cc2)cn1 | inactive
7 | Cn1c(=O)c2c(nc(SCCCC#N)n2Cc2ccccc2F)n(C)c1=O | inactive
8 | CCn1nnc(NC(=O)c2cc3ccccc3o2)n1 | inactive
9 | CCN1C(=O)c2cccc3c(NC(=O)c4ccc5c(c4)OCCO5)ccc1c23 | inactive
10 | CCOC(=O)c1c(C)oc2ccc(O)c(CN(C)C)c12 | inactive
11 | Cc1ccc(N2CCN(C(=S)c3ccc(N(C)C)cc3)CC2)cc1 | inactive
12 | O=C(CSc1nnnn1Cc1ccccc1)Nc1ccc2c(c1)OCO2 | inactive
13 | COC(=O)c1ccccc1NC(=O)CSc1nc2c(c(=O)n(C)c(=O)n2C)n1C | inactive
14 | COc1ccc2cc(CN(CCO)C(=O)c3ccccc3F)c(=O)[nH]c2c1 | inactive
15 | Cc1cc2ncn(C(=O)c3c(-c4ccccc4)noc3C)c2cc1C | inactive
16 | O=C(NCCN1CCOCC1)C1CC(=O)N(c2ccc(F)c(Cl)c2)C1 (centres undefined) | inactive
17 | CCN(CC(=O)Nc1ccc(S(N)(=O)=O)cc1)S(=O)(=O)c1cc(C)ccc1OC | inactive
18 | C=CCn1c(SCC(=O)NCC2CCCO2)nnc1C1CCCCC1 (centres undefined) | inactive
19 | CN(C)c1ccc(NC(=O)CSCc2nc3c(nnn3Cc3ccc(F)cc3)c(=O)[nH]2)cc1 | inactive
20 | CCOC(=O)c1ccccc1NC1c2ccccc2C(=O)N1C1CCN(C(=O)OCC)CC1 (centres undefined) | inactive
21 | Cn1c(=O)cc(OCCCC(=O)N2CCCCC2)c2ccccc21 | 102% (inactive)
22 | CCOc1ccc2cc(C#N)c(SCC(=O)N3CCC(C)CC3)nc2c1 | 69.1% (active)
23 | c1cc(C(c2nnnn2C2CCCC2)N2CCOCC2)ccn1 (centres undefined) | inactive
24 | O=C(CC1Oc2ccccc2NC1=O)NCCCN1CCOCC1 (centres undefined) | inactive
25 | COc1ccc(-c2nn3c(-c4ccncc4)nnc3s2)cc1OC | inactive

Row | Compound | inhibition
26 | Cc1ccc(Nc2nc(N)nc(CN3CCN(Cc4ccc5c(c4)OCO5)CC3)n2)cc1 | inactive
27 | COCCn1c(COc2ccc(Cl)cc2)nnc1SCC(N)=O | inactive
28 | COc1cc2c(C)nc(C)c(C#N)c2cc1OC | inactive
29 | CCN(CC)C(=O)CSc1nnc([C@@H](N)Cc2ccccc2)o1 | inactive
30 | CCOc1ccc2cc(C#N)c(SCC(=O)N3CCOCC3)nc2c1 | inactive
31 | O=c1[nH]c(NCc2ccccc2)nc2c1CCCC2 | inactive
32 | Cc1nc2ccccn2c(=O)c1CCN1CCC(C(=O)c2ccc(F)cc2)CC1 | inactive
33 | COc1ccccc1N1CCN(C(=O)C(Cc2ccccc2)NC(=O)C2CCCCC2)CC1 (centres undefined) | inactive
34 | COc1ccc(NC(=O)c2cc(C(C)C)on2)c(OC)c1 | inactive
35 | COC(=O)c1cc(=O)n(Cc2ccc3c(c2)OCO3)c(=Nc2ccccc2)s1 | 96.4% (inactive)
36 | Cc1ccc(S(=O)(=O)N2CCCC(c3nnc4n3-c3ccccc3SC4)C2)cc1 (centres undefined) | inactive
37 | Cn1c(=O)c2c(nc(SCCCO)n2Cc2ccccc2Cl)n(C)c1=O | inactive
38 | CC(C(=O)N1c2ccc(F)cc2CCC1C)N1C(=O)c2ccccc2C1=O (centres undefined) | inactive
39 | CCCC(=O)O[C@]1(C(=O)CCl)[C@@H](C)C[C@H]2[C@@H]3CCC4=CC(=O)C=C[C@]4(C)[C@@]3(F)C(=O)C[C@@]21C | inactive
40 | CCn1c(CSc2nc(C)cc(C)n2)nnc1SCC(=O)Nc1ccccc1 | inactive
41 | Cc1nnc(NC(=O)c2ccccc2F)s1 | inactive
42 | COc1ccc(OC)c(NC(=O)CS(=O)(=O)c2ccccc2)c1 | inactive
43 | CC(C)(C)OC(=O)N1CCC(C(=O)N2CCCCCC2)CC1 | inactive
44 | COc1ccc(S(=O)(=O)NCC(=O)N(CC(=O)NCC2CCCO2)c2ccccc2C)cc1 (centres undefined) | inactive
45 | O=C(/C=C1\NC2(CCCC2)Cc2ccccc21)N1CCOCC1 | inactive
46 | CS(=O)(=O)N1CCN(c2ccccc2NC(=O)c2ccc(-c3ccc(Cl)cc3Cl)o2)CC1 | 70.7% (active)
47 | COc1ccc(Cn2c(N)c(C#N)c3nc4ccccc4nc32)cc1OC | inactive
48 | CC1CC(C)CN(Cc2nc3c(c(=O)n(C)c(=O)n3C)n2Cc2ccccc2Cl)C1 (centres undefined) | inactive
49 | O=C(c1cnn2c1NC(c1ccco1)CC2C(F)(F)F)N1CCN(c2cccc(Cl)c2)CC1 (centres undefined) | inactive
50 | CN(C)CCCN1c2ccccc2Sc2ccc(C(F)(F)F)cc21 | inactive

Row | Compound | inhibition
51 | O=C(Nc1ccccc1N1CCN(C(=O)c2ccc(Cl)cc2)CC1)c1cc2ccccc2o1 | inactive
52 | c1ccc(OCCCn2nnc(-c3cccnc3)n2)cc1 | inactive
53 | CNCCCN1c2ccccc2CCc2ccccc21 | inactive
54 | O=C(NCc1ccccc1)C1CCCN1S(=O)(=O)c1cccc2cccnc12 (centres undefined) | inactive
55 | COc1ccc(Br)cc1C1N2CC3(C)CN1CC(C)(C2)C3=O (centres undefined) | inactive
56 | N#CCCN(Cc1cccnc1)C(=O)Nc1ccc(Cl)c(Cl)c1 | inactive
57 | CCOc1ccc2cc(C#N)c(SCC(=O)N3CCCC3)nc2c1 | inactive
58 | O=C(CSc1nnc(-c2cccnc2)o1)Nc1ccccn1 | inactive
59 | Cc1cccn2c(=O)c3cc(C#N)c(=NC(=O)c4ccncc4)n(Cc4ccco4)c3nc12 | inactive
60 | Nc1cc(N)cc(-c2nc3ccccc3o2)c1 | inactive
61 | Nc1nc(CN2CCOCC2)cs1 | inactive
62 | O=C(NCCN1CCOCC1)c1ccc2c(c1)N(Cc1ccccc1)C(=O)CS2 | inactive
63 | COc1ccc(C(N)=O)cc1N | inactive
64 | CCOC(=O)c1sc(NS(=O)(=O)c2ccc(NC(C)=O)cc2)nc1C | inactive
65 | CC(C)n1c(=NC(=O)c2ccco2)c(C#N)cc2c(=O)n3ccccc3cc21 | 78.9% (active)
66 | CCSc1oc(-c2cccs2)nc1S(=O)(=O)c1ccccc1 | inactive
67 | CCOC(=O)Cc1nnc(NC(=O)c2ccccc2OCC)s1 | inactive
68 | CCOC(=O)c1cccc(NC(=O)CSc2nnc(-c3ccoc3C)n2CCOC)c1 | inactive
69 | COc1cc(CNc2ccc(N3CCOCC3)c(C(=O)O)c2)ccc1OCC(N)=O | inactive
70 | O=C(CC(SCCO)c1ccc2c(c1)OCO2)c1ccco1 (centres undefined) | inactive
71 | CCOc1ccc(C(c2nnnn2Cc2ccccc2)N2CCN(C(=O)c3ccco3)CC2)cc1 (centres undefined) | inactive
72 | Cc1cc(NCCN2CCOCC2)n2nc(C)c(-c3ccccc3)c2n1 | inactive
73 | O=C(CN(Cc1ccc(F)cc1)C(=O)Cn1nnc2ccccc21)NCC1CCCO1 (centres undefined) | inactive
74 | CCOc1ccc2ccccc2c1C(=O)N1CCN(c2ccccc2)CC1 | inactive
